Laboratory results: PubChem BioAssay (EPA / NIEHS)
Several values for one entry are separate records, joined by “and”; a condition that tells them apart may be missing. Equal entries are not always repeated. Results filed as inconclusive are left out. Activity calls are given as the source filed them. How the source made its calls: active means hit-call score of the fitted dose curve at least 0.9, where 1 is the maximum; inconclusive means response in the unintended direction; inactive means score below 0.9.

Legend:
[1] = molecular target: Cellular tumor antigen p53 (Homo sapiens) (UniProt P04637); test: TOX21_p53_BLA_p3_ratio: Tox21 HCT-116 p53 Agonism Beta-lactamase Assay, Ratio, Phase 3 (AID 2283596)
Cellular tumor antigen p53 (Homo sapiens), sequence (P04637 whole entry, looked up): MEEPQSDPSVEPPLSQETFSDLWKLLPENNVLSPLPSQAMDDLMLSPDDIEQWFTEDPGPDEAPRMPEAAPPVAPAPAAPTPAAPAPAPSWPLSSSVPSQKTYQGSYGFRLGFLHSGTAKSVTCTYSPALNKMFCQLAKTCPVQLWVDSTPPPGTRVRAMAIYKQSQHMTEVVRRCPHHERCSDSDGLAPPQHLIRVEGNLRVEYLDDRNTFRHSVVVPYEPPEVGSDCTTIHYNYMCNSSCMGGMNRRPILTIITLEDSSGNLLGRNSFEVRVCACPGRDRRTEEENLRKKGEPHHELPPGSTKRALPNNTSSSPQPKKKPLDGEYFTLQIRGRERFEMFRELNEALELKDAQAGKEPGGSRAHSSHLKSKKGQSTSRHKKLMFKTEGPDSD
Outline: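 Cells were seeded at 4000/well, rested 5 h at 37C, then dosed with DMSO compound solutions (217-fold dilution) for 16 h. CCF4-AM substrate was loaded for 2 h at room temperature, and the 460/530 nm emission ratio was fitted for gain of signal versus DMSO.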

[2] = molecular target: Cellular tumor antigen p53 (Homo sapiens) (UniProt P04637); test: TOX21_p53_BLA_p5_ratio: Tox21 HCT-116 p53 Agonism Beta-lactamase Assay, Ratio, Phase 5 (AID 2283599)
Outline: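 Beta-lactamase reporter ratio (blue 460 nm over green 530 nm, 405 nm excitation) after 2 h CCF4-AM loading, in HCT-116 cells exposed 16 h at 37 C to compounds pinned at 217-fold dilution. Increases relative to DMSO baseline scored.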

[3] = TOX21_p53_BLA_p4_viability: Viability Assessment in the Tox21 HCT-116 p53 Agonism Beta-lactamase Assay, Phase 4 (AID 2283597);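 further: hits lower the luminescence signal meaning cytotoxicity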
Outline: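 Cytotoxicity was inferred from loss of CellTiter-Glo luminescence. HCT116 cells had been dosed with compounds after 5 h plating, incubated 16 h at 37C and 5% CO2, and exposed to the CCF4-AM substrate for 2 h.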

[4] = TOX21_p53_BLA_p5_viability: Viability Assessment in the Tox21 HCT-116 p53 Agonism Beta-lactamase Assay, Phase 5 (AID 2283600)
Outline: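 Luciferase-coupled ATP quantitation of cells treated for 16 h (37C, 5% CO2) with test chemicals delivered in DMSO via a 217-fold dilution; 4000 cells/well; reagent incubated 30 min at room temperature before luminescence reading.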

[5] = molecular target: Cellular tumor antigen p53 (Homo sapiens) (UniProt P04637); test: TOX21_p53_BLA_p4_ratio: Tox21 HCT-116 p53 Agonism Beta-lactamase Assay, Ratio, Phase 4 (AID 2283601)
Outline: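 Signal is the blue/green (460nm/530nm) ratio of cleaved versus uncleaved CCF4-AM substrate, read after 2 h substrate loading. Cells were HCT116 carrying the p53-responsive beta-lactamase reporter, dosed 16 h at 37C, 5% CO2; CellTiter-Glo measured in parallel.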

[6] = Tanguay_ZF_120hpf_MORT_legacy: (Legacy) Oregon State University Tanguay Lab 120 Hour Post-fertilization zebrafish Assay for Mortality (AID 2283633)
Outline: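 Dechorionated Tropical 5D wild-type zebrafish embryos, one per well from 6 hpf, were statically exposed at 28C in the dark until 120 hpf (0.64% DMSO final). Mortality was scored as present/absent by brightfield microscopy, fitted positively versus DMSO.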

[7] = Tanguay_ZF_120hpf_YSE_legacy: (Legacy) Oregon State University Tanguay Lab 120 Hour Post-fertilization zebrafish Assay for Yolk Sac Edema (AID 2283634);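 further: actives raise the incidence of yolk sac edema above the DMSO baseline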
Outline: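 Tropical 5D wild-type embryos, dechorionated with pronase at 4 hpf, were exposed singly from 6 hpf to 120 hpf under static, sealed, dark conditions at 28C with 0.64% DMSO final. Yolk sac edema was scored present/absent by brightfield microscopy.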

[8] = Tanguay_ZF_120hpf_AXIS_legacy: (Legacy) Oregon State University Tanguay Lab 120 Hour Post-fertilization zebrafish Assay for Body Axis Malformation (AID 2283635);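 further: potency for an increased fraction of larvae scored with body axis malformation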
Outline: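 Tropical 5D wild-type zebrafish embryos, dechorionated with pronase at 4 hpf, were placed singly in wells at 6 hpf and exposed statically to test chemical (0.64% DMSO final) at 28C until 120 hpf, then scored by brightfield for body axis defects.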

[9] = Tanguay_ZF_120hpf_EYE_legacy: (Legacy) Oregon State University Tanguay Lab 120 Hour Post-fertilization zebrafish Assay for Eye Malformation (AID 2283636);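 further: binary presence or absence of eye malformation scored by brightfield in 120 hpf larvae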
Outline: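 Binary brightfield scoring of eye defects at 120 hpf after static exposure from 6 hpf of single pronase-dechorionated wild-type embryos (28C, 0.64% DMSO). Non-mortality endpoints omitted where embryos died; fit vs DMSO.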

[10] = Tanguay_ZF_120hpf_SNOU_legacy: (Legacy) Oregon State University Tanguay Lab 120 Hour Post-fertilization zebrafish Assay for Snout Malformation (AID 2283637)
Outline: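 Binary snout-malformation call at 120 hpf in wild-type 5D embryos, chorion removed by pronase, under static exposure from 6 hpf at 28C (0.64% DMSO). Embryos dying by 24 or 120 hpf excluded.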

[11] = Tanguay_ZF_120hpf_JAW_legacy: (Legacy) Oregon State University Tanguay Lab 120 Hour Post-fertilization zebrafish Assay for Jaw Malformation (AID 2283638);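 further: active means more embryos with jaw malformation than DMSO controls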
Outline: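 Tropical 5D wild-type embryos, dechorionated with pronase at 4 hpf, were placed singly per well at 6 hpf and statically exposed at 28C until 120 hpf (0.64% DMSO final). Jaw malformation scored as present/absent by brightfield microscopy at 120 hpf, analyzed relative to DMSO.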

[12] = Tanguay_ZF_120hpf_OTIC_legacy: (Legacy) Oregon State University Tanguay Lab 120 Hour Post-fertilization zebrafish Assay for Otic Vesicle Malformation (AID 2283639)
Outline: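 Brightfield scoring at 120 hpf, binary present/absent; DMSO negative control, 5uM trimethyltin chloride positive control. Static exposure at 28C, final DMSO 0.64% (vol/vol). Dead embryos not scored for malformation.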

[13] = Tanguay_ZF_120hpf_PE_legacy: (Legacy) Oregon State University Tanguay Lab 120 Hour Post-fertilization zebrafish Assay for Pericardial Edema (AID 2283640);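 further: potency for increased incidence of pericardial edema versus DMSO baseline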
Outline: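 Tropical 5D wild-type zebrafish embryos were exposed statically to 120 hpf at 28C, sealed and foil-covered, in 0.64% DMSO final. Pericardial edema was scored present/absent by brightfield microscopy; dead embryos were not scored.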

[14] = Tanguay_ZF_120hpf_BRAI_legacy: (Legacy) Oregon State University Tanguay Lab 120 Hour Post-fertilization zebrafish Assay for Brain Malformation (AID 2283641)
Outline: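 Tropical 5D wild-type zebrafish embryos were exposed statically in sealed, foil-covered plates at 28C until 120 hpf, with 0.64% (vol/vol) final DMSO. Brain malformation was scored present/absent by brightfield microscopy, relative to DMSO baseline.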

[15] = Tanguay_ZF_120hpf_SOMI_legacy: (Legacy) Oregon State University Tanguay Lab 120 Hour Post-fertilization zebrafish Assay for Somite Malformation (AID 2283647)
Outline: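 Tropical 5D wild-type zebrafish embryos, dechorionated with pronase at 4 hpf, were placed singly at 6 hpf and statically exposed until 120 hpf at 28C in 0.64% DMSO. Somite malformation was scored present/absent by brightfield microscopy versus DMSO.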

[16] = Tanguay_ZF_120hpf_PFIN_legacy: (Legacy) Oregon State University Tanguay Lab 120 Hour Post-fertilization zebrafish Assay for Pectoral Fin Malformation (AID 2283648);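 further: each larva judged yes or no for fin defect by brightfield with dead larvae skipped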
Outline: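 Pectoral fin malformation was recorded as a binary endpoint at 120 hpf in wild-type Tropical 5D larvae, which had been dechorionated and exposed statically from 6 hpf at 28C in 0.64% DMSO. Dead embryos were excluded.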

[17] = Tanguay_ZF_120hpf_CFIN_legacy: (Legacy) Oregon State University Tanguay Lab 120 Hour Post-fertilization zebrafish Assay for Caudal Fin Malformation (AID 2283649)
Outline: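 Tropical 5D wild-type embryos, dechorionated with pronase at 4 hpf, were placed singly in wells at 6 hpf and statically exposed to compound at 28C until 120 hpf (0.64% DMSO). Caudal fin malformation was scored present/absent by brightfield microscopy.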

[18] = Tanguay_ZF_120hpf_PIG_legacy: (Legacy) Oregon State University Tanguay Lab 120 Hour Post-fertilization zebrafish Assay for Pigmentation Malformation (AID 2283650)
Outline: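 Pigment malformation recorded as a binary call at 120 hpf in zebrafish (Tropical 5D) exposed singly from 6 hpf after pronase dechorionation. Static, sealed, 28C exposure, 0.64% DMSO; mortality excludes scoring; positive-direction fit against DMSO.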

[19] = Tanguay_ZF_120hpf_CIRC_legacy: (Legacy) Oregon State University Tanguay Lab 120 Hour Post-fertilization zebrafish Assay for Circulatory Malformation (AID 2283651)
Outline: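 Static exposure, 6–120 hpf, 28C, sealed and dark; one dechorionated 5D embryo/well; DMSO 0.64% v/v final. Binary circulation endpoint by brightfield; dead embryos not scored.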

In the case of CCCCCCC(C)(C)C(=O)O, the outcome [1] is reported as “inactive” and the outcome [2] is reported as “inactive”.

With CCCCCCCCCCCC[N+](C)(C)CCCCCCCCCCCC the AC50 [1] was 66.5 µM (active), the AC50 [3] was 46.1 µM (active) and the AC50 [2] was 56.6 µM (active). For the same molecule, the AC50 [4] was 37 µM (active) and the AC50 [5] was 32.3 µM (active).

In the case of NS(=O)(=O)O, the outcome [1] is reported as “inactive”, the outcome [2] is reported as “inactive” and the outcome [4] is reported as “inactive”. The outcome [5] was “inactive”.

For C=CC(C)(CCC=C(C)C)OC(C)=O (centres undefined), the outcome [1] was “inactive”, the outcome [3] was “inactive” and the outcome [2] was “inactive”. For the same molecule, the outcome [5] was “inactive”.

For NCc1cccc(CN)c1, the outcome [1] was “inactive”, the outcome [3] was “inactive” and the outcome [4] was “inactive”. For the same molecule, the outcome [5] was “inactive”.

With Cc1ccc(C)c(S(=O)(=O)O)c1 the outcome [1] was “inactive”, the outcome [3] was “inactive” and the outcome [4] was “inactive”. The outcome [5] was “inactive”.

With CCCCCCCCCCCC(=O)NCCCN(C)C the AC50 [1] was 87.2 µM (active), the AC50 [3] was 29 µM (active) and the AC50 [2] was 86 µM (active). The AC50 [4] was 65.7 µM (active) and the AC50 [5] was 59.8 µM (active).

In the case of NNc1nc(-c2ccc([N+](=O)[O-])cc2)cs1, the AC50 [1] is reported as 55.7 µM (active), the AC50 [3] is reported as 46.1 µM (active) and the AC50 [2] is reported as 39.6 µM (active). The outcome [4] was “inactive” and the AC50 [5] was 43.5 µM (active).

In the case of COC(=O)CC(C(C)=O)C(=O)OC (centres undefined), the outcome [1] is reported as “inactive”, the outcome [2] is reported as “inactive” and the outcome [4] is reported as “inactive”. For the same molecule, the outcome [5] was “inactive”.

With Cc1cc(Cc2cc(C)cc(C(C)(C)C)c2O)c(O)c(C(C)(C)C)c1 the AC50 [1] was 44.8 µM (active) and 57.1 µM (active), the AC50 [3] was 12 µM (active) and 19.2 µM (active) and the AC50 [2] was 33.6 µM (active) and 41.4 µM (active). For the same molecule, the AC50 [4] was 17.7 µM (active) and 16.7 µM (active) and the AC50 [5] was 24.2 µM (active) and 48.1 µM (active).

With Nc1cc(Cl)c(-c2cc(Cl)c(N)cc2Cl)cc1Cl the AC50 [1] was 86.4 µM (active) and 84.5 µM (active), the AC50 [3] was 40.7 µM (active) and 29.6 µM (active) and the AC50 [2] was 85.2 µM (active) and 85.6 µM (active). The AC50 [4] was 71.8 µM (active) and 61.9 µM (active) and the AC50 [5] was 81.8 µM (active) and 57.1 µM (active).

With C=CC(=O)OCC(CO)(COCC(COC(=O)C=C)(COC(=O)C=C)COC(=O)C=C)COC(=O)C=C the outcome [1] was “inactive”, the AC50 [3] was 3.32 µM (active) and the AC50 [2] was 82.5 µM (active). The AC50 [4] was 2.74 µM (active) and the AC50 [5] was 65 µM (active).

For O=C(CCCN1CCC(O)(c2ccc(Cl)cc2)CC1)c1ccc(F)cc1, the outcome [1] was “inactive”, the outcome [3] was “inactive” and the outcome [2] was “inactive”. The outcome [4] was “inactive”, the outcome [5] was “inactive” and the outcome [6] was “inactive”. The AC50 [7] was 13.1 µM (active), the AC50 [8] was 5.66 µM (active) and the AC50 [9] was 4.96 µM (active). For the same molecule, the AC50 [10] was 2.46 µM (active), the AC50 [11] was 5.66 µM (active) and the outcome [12] was “inactive”. For the same molecule, the AC50 [13] was 3.98 µM (active), the AC50 [14] was 4.16 µM (active) and the outcome [15] was “inactive”. The AC50 [16] was 5.92 µM (active), the outcome [17] was “inactive” and the outcome [18] was “inactive”. For the same molecule, the outcome [19] was “inactive”.

With CCCCCCCCCCCCCC[n+]1ccccc1 the AC50 [1] was 14.1 µM (active), the AC50 [3] was 13.3 µM (active) and the outcome [2] was “inactive”. The outcome [4] was “inactive” and the AC50 [5] was 21.6 µM (active).

With CC(O)COc1ccccc1 (centres undefined) the outcome [1] was “inactive”, the outcome [2] was “inactive” and the outcome [4] was “inactive”. For the same molecule, the outcome [5] was “inactive”.

With Oc1c(Cl)ccc(Cl)c1Cl the outcome [1] was “inactive”, the outcome [3] was “inactive” and the outcome [2] was “inactive”. The outcome [4] was “inactive” and the outcome [5] was “inactive”.

In the case of O=c1cc(-c2ccccc2)oc2ccc3ccccc3c12, the outcome [1] is reported as “inactive”, the outcome [3] is reported as “inactive” and the outcome [2] is reported as “inactive”. The outcome [4] was “inactive” and the outcome [5] was “inactive”.

For c1cnc2c(c1)ccc1cccnc12, the outcome [1] was “inactive”, the AC50 [3] was 41.8 µM (active) and the outcome [2] was “inactive”. The outcome [4] was “inactive” and the outcome [5] was “inactive”.

In the case of CCCCCCCCC1CCC(=O)O1 (centres undefined), the outcome [1] is reported as “inactive”, the outcome [2] is reported as “inactive” and the outcome [4] is reported as “inactive”. The outcome [5] was “inactive”.
